The source of these data is PubChem BioAssay AID540364 (The Scripps Research Institute Molecular Screening Center, 2011).

Molecules are shown by their SMILES. About 2,000 (0.56%) of roughly 360,000 compounds were called active. The list comes from a sample in which actives are over-represented; it also holds similar structures and randomly drawn compounds. Unmarked numbers belong to inactive results.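 How the source made its calls: active means activation above the average of all compounds screened plus 3 SD, cutoff fixed separately per campaign (cut at about 7.5% in these data); inactive means the rest.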

A short description of this assay: GAA850 frataxin promoter reporter upregulation – cell-based, luciferase luminescence, HEK293 lucGAA850, primary screen (AID 540364).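 Further: 0% = DMSO wells and 100% = 10 µM SAHA wells.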 The following applies: HEK293 lucGAA850 FXN promoter luciferase reporter, 24 h; at 6 µM; active compounds read high; percent of 10 µM SAHA response.
With `CCN(CC)CCN1C(=O)C2C(C(=O)Nc3ccc(Br)cc3)C3C=CC2(O3)C1C(=O)NC1CCCCC1` (centres undefined), the activation is -1.41%.
The same measure for `CCn1c(=O)c(=O)n(CC)c2cc(S(=O)(=O)N3CCc4ccccc43)ccc21`: 0.26%.
For the compound `C=C1c2c(Cl)ccc(O)c2C(O)=C2C(=O)[C@]3(O)C(O)=C(C(N)=O)C(=O)[C@@H](N(C)C)[C@@H]3[C@@H](O)C12` (some centres undefined), the activation was 13.5% (active).
The same measure for `Cc1c(C(C)(C)O)[nH]c2ccc(C#N)cc12`: 2.02%; for `CCOCCCNC(=O)c1cc2c(=O)n3ccccc3nc2s1`: 3.92%; for `CC(C)c1cc(C(=O)N/N=C/C(Br)=C/c2ccccc2)n[nH]1`: 9.41% (active).
The same measure for `CCN1C[C@@H]2[C@@H]3C(=O)N(Cc4ccccc4)C(=O)[C@@H]3[C@](C)(C1=O)N2C(=O)c1ccc(C(C)(C)C)cc1`: 1.3%; for `CCOC(=O)C1Cn2c(nc3c(c2=O)C(C)(CC)Cc2ccccc2-3)S1` (centres undefined): 1.17%.
The value for `N#C/C(=C(\O)CCl)c1nnc2n1CCCCC2` was -0.95%.
Turning to `COc1ccc(CN2C(=O)CN=C2Nc2ccc(C)cc2C)cc1`, the activation was 2.67%.
The same measure for `Nc1cccc(-c2cc(-c3ccccc3)nc(-c3cccc(N)c3)n2)c1`: 1.48%; for `Cc1cc(C(=O)O)c(S(C)(=O)=O)s1`: -0.08%.
The value for `CCCNC(=O)c1c(Cl)cnn1-c1ccc(C)cc1` was 7.7% (active); that for `CC[C@]1(C(=O)OC)[C@H]2C(=O)N(Cc3ccccc3)C(=O)[C@H]2[C@H]2CN=C(SCc3ccc(Cl)cc3)N21` was 17.8% (active).
The value for `O=C(CC1NCCc2ccccc21)Nc1cccc(Cl)c1` (centres undefined) was 7.89% (active).
For `O=c1oc2ccccc2cc1-c1csc(Nc2ccc(O)cc2)n1`, the activation is 22.5% (active).
The value for `CCNC(=O)N(CC)C[C@H]1N[C@@](CC)(C(=O)OC)[C@H]2C(=O)N(Cc3ccccc3)C(=O)[C@@H]12` was 0.95%.
The same measure for `CC(C)NC(=O)C1(C)CCCCN1Cc1cccc(C(F)(F)F)c1` (centres undefined): 0.98%.
The value for `CC1(Cc2ccccc2C#N)C(=O)Nc2ccc(-c3ccc4[nH]ccc4c3)cc21` (centres undefined) was -5.44%.
Take `O=C(N/N=C\c1cc2c(cc1Cl)OCO2)c1ccc(Br)s1`: the activation was 1.53%.
The value for `Cc1cc(=O)oc2c3c(cc(OCC(=O)NCC(O)c4ccccc4)c12)OC(C)(C)CC3` (centres undefined) was 1.51%.
The value for `O=C(N[C@H]1C/C=C\C(c2cccc(F)c2)N(Cc2ccccc2)C(=O)C1)OCC1c2ccccc2-c2ccccc21` (some centres undefined) was -2.16%.
The value for `CCOc1cc(S(=O)(=O)NCc2ccc3c(c2)OCO3)ccc1F` was 1.09%.
Consider `Cc1ccc(S(=O)(=O)N(C)C)cc1NC(=O)C(C)OC(=O)c1ccc2ccccc2n1` (centres undefined), for which the activation was 0.74%.
The value for `Cc1ccc(OCc2nc(C#N)c(N3CCCC3)o2)cc1` was 1.46%.
The value for `COc1cc2c(cc1CNC[C@H]1O[C@@H](n3cnc(C(N)=O)n3)[C@H](O)[C@@H]1O)OCO2` was -0.43%.
The value for `CCOC(=O)c1cc2cc(C)ccc2[nH]1` was 7.85% (active); that for `CC(C)CC(=O)N/C(N)=N/c1nc2ccccc2s1` was 4.47%; that for `O=C1C=C(c2ccnc3cc(Cl)ccc23)C[C@@H](c2ccc3c(c2)OCO3)C1` was -1.07%.
As to `O=C(CCN1C(=O)c2ccncc2C1=O)Nc1ccc2c(c1)OCCO2`, the activation was -1.17%.
The same measure for `Cc1ccc2nsnc2c1NC(=O)c1ccccc1[N+](=O)[O-]`: 3.24%; for `CN(CC(=O)NCc1cccnc1)S(=O)(=O)c1cc(Cl)ccc1Cl`: -2.15%.
The value for `COc1ccc(OC)c(S(=O)(=O)N(C)CC(=O)N2CCN(c3ccccc3)CC2)c1` was -1.26%; that for `COc1ccc(-c2csc(Cc3nc(O)cs3)n2)cc1` was 21.7% (active); that for `O=C(NCc1ccccc1)C(c1cccnc1)N(C(=O)c1csnn1)c1ccc(F)cc1` (centres undefined) was -0.33%.
In the case of `N#CCSc1nc2c(c(=O)n1Cc1ccccc1)C1(CCCC1)Cc1ccccc1-2`, the activation is -0.71%.
The value for `Cc1nn(-c2ccccc2)c(C)c1/C=N/NC(=O)CSc1nc2ccccc2c(=O)n1-c1ccccc1` was 0.81%; that for `C[C@H]1CN([C@@H](C)CO)C(=O)CCCn2cc(nn2)CO[C@@H]1CN(C)S(=O)(=O)c1ccc(-c2ccccc2)cc1` was -1.7%.
The same measure for `Cc1onc(-c2c(F)cccc2Cl)c1C(=O)OCC(=O)N1C(C)CCCC1C` (centres undefined): 0.34%; for `CC(=O)c1ccc(OC(=O)N2CCOCC2)cc1`: 0.72%.
`CC(Oc1ccccc1)C(=O)NN1Cc2ccccc2C1=N` (centres undefined): the activation was 2.03%.
The value for `CCC(=O)NC(=Nc1nc2ccccc2s1)NC(=O)CC` was 8.95% (active); that for `Cc1cc(=O)oc(C)c1C(=O)NCCN(C)Cc1ccccc1` was 1.1%; that for `COC(=O)CSc1snnc1-c1ccc(Cl)c(Cl)c1` was 2.88%.
The same measure for `CCN(CC)C(=O)CSc1nnc(CNc2ccc(F)cc2)n1Cc1ccco1`: -2.98%; for `CCOc1ccc(N2C(=O)/C(=C/c3ccc(C)o3)N(C)C2=S)cc1`: 4.15%.
Turning to `COc1ccc(C2Nc3ccccc3C(=O)N2c2ccc(Cl)cc2)cc1Cn1cc([N+](=O)[O-])cn1` (centres undefined), the activation was 10.7% (active).
The value for `CCCN(CCC)CCNC(=O)c1cc2c(C)nc3ccccc3c2o1` was -0.61%.
The value for `COc1ccc(NC(=O)CSCc2ccc([N+](=O)[O-])cc2)cc1OC` was 0.83%.
Turning to `Cc1c(Br)c([N+](=O)[O-])nn1C(C)C(=O)Nc1nccs1` (centres undefined), the activation is 1.64%.
The same measure for `CCC1(CC)C(=O)C2=C3C1[C@H](C(=O)OC)C=C(C(=O)OC)C[C@H]3[C@H]1C(=O)N(Cc3ccccc3)C(=O)[C@H]1[C@H]2C` (some centres undefined): -4.42%; for `O=S(=O)(c1ccc(Sc2nnc3ccccn23)nc1)N1CCOCC1`: -1.38%.
The same measure for `Cc1cccc(NC(=O)CN2CCCN(S(=O)(=O)c3ccc(Br)s3)CC2)c1`: 0.67%; for `O=[N+]([O-])c1ccccc1OCCCCN1CCCCC1`: 1.12%.
